PubChem BioAssay

assay: TLR3 IRF3 reporter activation blockers – cell-based, poly I:C stimulus, luciferase, 10K MLSCN set, primary screen (AID 602277); conditions: HEK293-TLR3 RL24 IRF3 luciferase reporter, at 10 µM, active compounds read high;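 active means inhibition of the reporter signal at or above 50%; inactive means inhibition below 50%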

inhibition, inactive:
Cc1ccc(-c2nnc3c4ccccc4c(C)nn23)cc1S(=O)(=O)N1CCN(C)CC1 30.7%
CCN(CC)CCCNC1CCS(=O)(=O)C1 (centres undefined) 13.2%
CN(C)CCCN1C(=O)c2oc3ccc(Cl)cc3c(=O)c2C1c1cccnc1 (centres undefined) 39%
COc1ccc(CCn2c(-c3ccco3)nc3ccccc3c2=O)cc1OC -5.38%
O=C(CSc1nnc(-c2ccccc2)o1)N1CCc2ccccc2C1 22.9%
Cc1ccccc1NS(=O)(=O)c1cc(C(=O)N2CCCC2)ccc1C 6.74%
Nc1c(C(=O)NCc2ccco2)nnn1Cc1ccccc1 3.26%
O=C(NCC(c1cccnc1)N1CCN(c2ccc(F)cc2)CC1)OCc1ccccc1 (centres undefined) 1.38%
CCc1nnc(NC(=O)c2ccc(S(=O)(=O)NCC(C)C)cc2)s1 -61.5%
O=C(CCNS(=O)(=O)c1ccc(Br)s1)N1CCCCC1 7.37%
CCCn1c(SCC(=O)NC(C)(C)C)nnc1C(C)C 23.2%
CC(CN1CCCCC1)OC(=O)c1ccc2c(c1)OCO2 (centres undefined) -0.512%
CC(C)(C)NC(=O)Cn1nnnc1-c1nonc1N -10.1%
CC1(C)CC(=O)C(C=NCc2ccc3c(c2)OCO3)=C(O)C1 19.8%
CN1CCN(c2nc(-c3ccncc3)nc3ccccc23)CC1 15.9%
COc1ccc(S(=O)(=O)NCc2ccc(C(=O)O)cc2)cc1 17.1%
COc1ccc(CC(=O)Nc2ccc(OC)c(NC(=O)c3ccco3)c2)cc1 -49.2%
COc1ccc(NC(=O)C23CCC(C)(C(=O)C2)C3(C)C)cc1 (centres undefined) 17.8%
Cc1ccc(-c2nc3cc(N)ccc3o2)cc1 -58.1%
COc1cccc(C(=O)Nc2ccc(NC(C)=O)cn2)c1 -56%
Cc1cnc(C(=O)Nc2ccc(N3CCN(C(=O)OC(C)(C)C)CC3)cc2)cn1 6.1%
O=C(CSc1nnnn1C1CCCC1)NCc1ccc2c(c1)OCO2 22.3%
CCC(C)(C(=O)NC1CCCC1)N(Cc1cccs1)C(=O)Cc1cccs1 (centres undefined) 44.6%
CCOc1ccc2c(c1)n(CO)c(=S)n2CO 19.4%
CCn1c(CSc2nnc(-c3cccnc3)n2-c2ccccc2C)nc2cc(C(=O)O)ccc21 9.03%
CCOC(=O)NC(=O)CSc1nnnn1-c1ccc(Cl)cc1 15.2%
Nn1cc(-c2ccccc2)nc1SCC(=O)N1CCN(S(=O)(=O)c2ccccc2)CC1 12.7%
COC(=O)C1=C(N)Oc2cc(C)n(Cc3ccncc3)c(=O)c2C1c1cccnc1 (centres undefined) 14.1%
COC(=O)C1CCN(C(=O)CN2C(=O)NC(CCc3ccccc3)C2=O)CC1 (centres undefined) -13.6%
O=C(CSc1nnc(C2COc3ccccc3O2)o1)N1CCCc2ccccc21 (centres undefined) 34.9%
CN(C)S(=O)(=O)N1CCN(C(=O)N(c2ccccc2)c2ccccc2)CC1 -15.1%
COCC(C)NC(=O)CCS(=O)(=O)c1nc(-c2ccc(OC)cc2)cc(C(F)(F)F)n1 (centres undefined) 1.39%
O=C(NCc1cccnc1)c1ccc(Cl)c(Cl)c1 7.17%
CCN(CC)CCOC(=O)c1cccc(OC)c1 14.4%
CN1CCN(c2ncnc3c2cnn3-c2ccc(Cl)cc2)CC1 6.85%
NC(=O)C1CCN(C(=O)c2cc3n(n2)C(C(F)(F)F)CC(c2ccco2)N3)CC1 (centres undefined) 24.2%
CC(C)(C)c1ccc2c(c1)OCC(C(=O)O)O2 (centres undefined) 4.32%
Cc1cc(C)c2c(n1)nn1c(NCCCN3CCOCC3)cc(C)nc21 21.2%
Cc1n[nH]c(C)c1N1C(=O)c2cccc3cc(Br)cc(c23)C1=O 27.1%
